# Data from the supplement of paper PMC12282887.
# ± gives the standard deviation of the averaged measurements.
# Columns and labels:
# Test in all cases: promoter activity interaction Z-score (Lux/OD deviation from empty-vector control); higher = stronger promoter induction by the compound
# [1] = system: E. coli BW25113 acrABp lux reporter
# Method in brief: (§1)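 Low-copy luxCDABE promoter reporters were carried by E. coli BW25113, either wild type or lacking one of three genes, grown in 40 µl LB Lennox in 384-well plates at 37°C. Each compound was run at four 1:2 dilutions in biological duplicates, with OD600 and luminescence read every 30 min for 12 h. Integration used 0–8 h for wild type and 1–9 h for deletion strains, and wells under 10% of the median growth value were removed. Luminescence normalised to growth was fitted against a control, and the Z-transformed residual is the score.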
# [2] = system: E. coli BW25113 micFp lux reporter
# Method in brief: as §1
# [3] = system: E. coli BW25113 ompFp lux reporter
# Method in brief: as §1
# [4] = system: E. coli BW25113 robp lux reporter
# Method in brief: as §1
# [5] = system: E. coli BW25113 soxSp lux reporter
# Method in brief: as §1
# [6] = system: E. coli BW25113 tolCp lux reporter
# Method in brief: as §1
# [7] = 1.7 µg/ml, genetic background: wild type
# [8] = 1.7 µg/ml, genetic background: ΔmarA
# [9] = 1.7 µg/ml, genetic background: Δrob
# [10] = 1.7 µg/ml, genetic background: ΔsoxS
# [11] = 3.5 µg/ml, genetic background: wild type
# [12] = 3.5 µg/ml, genetic background: ΔmarA
# [13] = 3.5 µg/ml, genetic background: Δrob
# [14] = 3.5 µg/ml, genetic background: ΔsoxS
# [15] = 6.9 µg/ml, genetic background: wild type
# [16] = 6.9 µg/ml, genetic background: ΔmarA
# [17] = 6.9 µg/ml, genetic background: Δrob
# [18] = 6.9 µg/ml, genetic background: ΔsoxS
# [19] = 13.9 µg/ml, genetic background: wild type
# [20] = 13.9 µg/ml, genetic background: ΔmarA
# [21] = 13.9 µg/ml, genetic background: Δrob
# [22] = 13.9 µg/ml, genetic background: ΔsoxS
compound,measurement,setting,value
NC(=O)c1cc[n+](CC2=C(C(=O)[O-])N3C(=O)[C@@H](NC(=O)[C@@H](c4ccccc4)S(=O)(=O)O)[C@H]3SC2)cc1 [Cefsulodin],promoter activity interaction Z-score,[1]; [7],0.269 ± 0.15
same,promoter activity interaction Z-score,[1]; [8],0.601 ± 0.24
same,promoter activity interaction Z-score,[1]; [9],-0.158 ± 0.15
same,promoter activity interaction Z-score,[1]; [10],-0.315 ± 0.077
same,promoter activity interaction Z-score,[1]; [11],0.0267 ± 0.076
same,promoter activity interaction Z-score,[1]; [12],0.343 ± 0.28
same,promoter activity interaction Z-score,[1]; [13],0.17 ± 0.29
same,promoter activity interaction Z-score,[1]; [14],-0.28 ± 0.31
same,promoter activity interaction Z-score,[1]; [15],0.306 ± 0.13
same,promoter activity interaction Z-score,[1]; [16],-0.189 ± 0.29
same,promoter activity interaction Z-score,[1]; [17],-0.455 ± 0.052
same,promoter activity interaction Z-score,[1]; [18],-0.399 ± 0.055
same,promoter activity interaction Z-score,[1]; [19],0.379 ± 0.28
same,promoter activity interaction Z-score,[1]; [20],-0.532 ± 0.81
same,promoter activity interaction Z-score,[1]; [21],0.198 ± 0.17
same,promoter activity interaction Z-score,[1]; [22],0.0814 ± 0.14
same,promoter activity interaction Z-score,[2]; [7],0.14 ± 0.014
same,promoter activity interaction Z-score,[2]; [8],-0.0463 ± 0.21
same,promoter activity interaction Z-score,[2]; [9],0.0953 ± 0.35
same,promoter activity interaction Z-score,[2]; [10],-0.338 ± 0.047
same,promoter activity interaction Z-score,[2]; [11],0.0738 ± 0.052
same,promoter activity interaction Z-score,[2]; [12],-0.0526 ± 0.14
same,promoter activity interaction Z-score,[2]; [13],-0.0549 ± 0.0043
same,promoter activity interaction Z-score,[2]; [14],-0.224 ± 0.027
same,promoter activity interaction Z-score,[2]; [15],0.373 ± 0.2
same,promoter activity interaction Z-score,[2]; [16],-0.161 ± 0.17
same,promoter activity interaction Z-score,[2]; [17],0.046 ± 0.26
same,promoter activity interaction Z-score,[2]; [18],-0.32 ± 0.14
same,promoter activity interaction Z-score,[2]; [19],0.27 ± 0.18
same,promoter activity interaction Z-score,[2]; [20],-0.237 ± 0.007
same,promoter activity interaction Z-score,[2]; [21],-0.0142 ± 0.099
same,promoter activity interaction Z-score,[2]; [22],-0.324 ± 0.022
same,promoter activity interaction Z-score,[3]; [7],0.0922 ± 0.034
same,promoter activity interaction Z-score,[3]; [8],-0.437 ± 0.1
same,promoter activity interaction Z-score,[3]; [9],0.00718 ± 0.63
same,promoter activity interaction Z-score,[3]; [10],-0.453 ± 0.23
same,promoter activity interaction Z-score,[3]; [11],0.101 ± 0.094
same,promoter activity interaction Z-score,[3]; [12],0.0789 ± 0.37
same,promoter activity interaction Z-score,[3]; [13],-0.19 ± 0.099
same,promoter activity interaction Z-score,[3]; [14],-0.294 ± 0.097
same,promoter activity interaction Z-score,[3]; [15],0.254 ± 0.0045
same,promoter activity interaction Z-score,[3]; [16],-0.42 ± 0.15
same,promoter activity interaction Z-score,[3]; [17],-0.561 ± 0.17
same,promoter activity interaction Z-score,[3]; [18],-0.258 ± 0.67
same,promoter activity interaction Z-score,[3]; [19],2.4 ± 0.66
same,promoter activity interaction Z-score,[3]; [20],1.43 ± 0.62
same,promoter activity interaction Z-score,[3]; [21],1.29 ± 0.045
same,promoter activity interaction Z-score,[3]; [22],0.329 ± 1.2
same,promoter activity interaction Z-score,[4]; [7],0.353 ± 0.3
same,promoter activity interaction Z-score,[4]; [8],-0.684 ± 0.45
same,promoter activity interaction Z-score,[4]; [9],-0.402 ± 0.66
same,promoter activity interaction Z-score,[4]; [10],-0.564 ± 0.41
same,promoter activity interaction Z-score,[4]; [11],0.22 ± 0.28
same,promoter activity interaction Z-score,[4]; [12],-0.459 ± 0.031
same,promoter activity interaction Z-score,[4]; [13],-0.153 ± 0.28
same,promoter activity interaction Z-score,[4]; [14],-0.0266 ± 0.11
same,promoter activity interaction Z-score,[4]; [15],0.775 ± 0.033
same,promoter activity interaction Z-score,[4]; [16],-1.06 ± 0.66
same,promoter activity interaction Z-score,[4]; [17],-0.421 ± 0.63
same,promoter activity interaction Z-score,[4]; [18],-0.255 ± 0.017
same,promoter activity interaction Z-score,[4]; [19],-0.0503 ± 0.35
same,promoter activity interaction Z-score,[4]; [20],-0.32 ± 0.51
same,promoter activity interaction Z-score,[4]; [21],-0.936 ± 0.25
same,promoter activity interaction Z-score,[4]; [22],-1.59 ± 0.21
same,promoter activity interaction Z-score,[5]; [7],0.243 ± 0.14
same,promoter activity interaction Z-score,[5]; [8],0.0161 ± 0.021
same,promoter activity interaction Z-score,[5]; [9],0.337 ± 0.44
same,promoter activity interaction Z-score,[5]; [10],-0.145 ± 0.16
same,promoter activity interaction Z-score,[5]; [11],0.223 ± 0.013
same,promoter activity interaction Z-score,[5]; [12],0.0152 ± 0.069
same,promoter activity interaction Z-score,[5]; [13],0.186 ± 0.38
same,promoter activity interaction Z-score,[5]; [14],0.0422 ± 0.085
same,promoter activity interaction Z-score,[5]; [15],0.195 ± 0.0077
same,promoter activity interaction Z-score,[5]; [16],-0.0335 ± 0.17
same,promoter activity interaction Z-score,[5]; [17],0.0477 ± 0.44
same,promoter activity interaction Z-score,[5]; [18],-0.0923 ± 0.35
same,promoter activity interaction Z-score,[5]; [19],0.167 ± 0.16
same,promoter activity interaction Z-score,[5]; [20],-0.302 ± 0.11
same,promoter activity interaction Z-score,[5]; [21],-0.117 ± 0.011
same,promoter activity interaction Z-score,[5]; [22],-0.0117 ± 0.15
same,promoter activity interaction Z-score,[6]; [7],0.715 ± 0.94
same,promoter activity interaction Z-score,[6]; [8],-0.256 ± 0.052
same,promoter activity interaction Z-score,[6]; [9],0.191 ± 0.14
same,promoter activity interaction Z-score,[6]; [10],-1.1 ± 0.63
same,promoter activity interaction Z-score,[6]; [11],-0.195 ± 0.71
same,promoter activity interaction Z-score,[6]; [12],-0.0142 ± 0.11
same,promoter activity interaction Z-score,[6]; [13],0.0051 ± 0.65
same,promoter activity interaction Z-score,[6]; [14],-0.229 ± 0.0049
same,promoter activity interaction Z-score,[6]; [15],0.976 ± 0.34
same,promoter activity interaction Z-score,[6]; [16],-0.562 ± 0.45
same,promoter activity interaction Z-score,[6]; [17],-0.0786 ± 0.68
same,promoter activity interaction Z-score,[6]; [18],-0.444 ± 0.1
same,promoter activity interaction Z-score,[6]; [19],-0.259 ± 0.34
same,promoter activity interaction Z-score,[6]; [20],-0.283 ± 0.28
same,promoter activity interaction Z-score,[6]; [21],-0.0472 ± 0.28
same,promoter activity interaction Z-score,[6]; [22],-0.088 ± 0.34
